10 compounds from ChEMBL document CHEMBL1961873, “Compounds: GSK PKIS; Assays: Nanosyn kinase panel” (2012) can be followed below.

The subject of assay [1] is Epidermal growth factor receptor (Homo sapiens), P00533 [T790M]. The following applies: at 1 µM.
For assay [2], the system named is Epidermal growth factor receptor (Homo sapiens), P00533 [L858R,T790M]. The following applies: at 0.1 µM.
Assay [3] has the same test system. Conditions: at 1 µM.
Assay [4] concerns the target Ephrin type-A receptor 2 (Homo sapiens) (UniProt P29317). Conditions: at 0.1 µM.
Assay [5] shares this target. Conditions: at 1 µM.
Assay [6] addresses T1, Ephrin type-A receptor 3 (Homo sapiens) (UniProt P29320).
T1 sequence (whole entry): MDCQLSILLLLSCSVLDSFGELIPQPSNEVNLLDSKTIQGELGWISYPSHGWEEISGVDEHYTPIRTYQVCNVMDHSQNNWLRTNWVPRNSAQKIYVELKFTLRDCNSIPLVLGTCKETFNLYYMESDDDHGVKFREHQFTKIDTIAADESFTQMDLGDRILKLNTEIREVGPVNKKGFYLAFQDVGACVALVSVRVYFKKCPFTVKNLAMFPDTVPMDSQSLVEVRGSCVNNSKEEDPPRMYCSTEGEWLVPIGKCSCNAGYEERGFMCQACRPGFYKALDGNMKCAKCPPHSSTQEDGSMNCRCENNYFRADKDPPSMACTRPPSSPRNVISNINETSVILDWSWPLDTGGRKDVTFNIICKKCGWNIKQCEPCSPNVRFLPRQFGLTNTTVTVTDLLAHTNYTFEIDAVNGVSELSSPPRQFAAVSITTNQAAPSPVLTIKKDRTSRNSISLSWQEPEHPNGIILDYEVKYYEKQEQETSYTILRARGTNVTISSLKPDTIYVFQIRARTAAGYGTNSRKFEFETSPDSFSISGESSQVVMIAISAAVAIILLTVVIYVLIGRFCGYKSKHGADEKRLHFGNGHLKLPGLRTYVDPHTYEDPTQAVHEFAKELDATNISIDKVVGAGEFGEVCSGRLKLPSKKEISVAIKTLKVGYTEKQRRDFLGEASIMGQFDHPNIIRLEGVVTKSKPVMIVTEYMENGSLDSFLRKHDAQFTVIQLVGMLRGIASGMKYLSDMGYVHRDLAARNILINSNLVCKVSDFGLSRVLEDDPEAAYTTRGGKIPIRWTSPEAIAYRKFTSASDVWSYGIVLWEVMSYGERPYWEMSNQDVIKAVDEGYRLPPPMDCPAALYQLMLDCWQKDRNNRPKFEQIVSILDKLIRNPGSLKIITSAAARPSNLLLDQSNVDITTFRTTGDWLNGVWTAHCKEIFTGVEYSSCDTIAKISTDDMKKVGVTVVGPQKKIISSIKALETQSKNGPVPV
The following applies: at 0.1 µM.

The target in assay [7] is T1, Ephrin type-A receptor 3 (Homo sapiens). The following applies: at 1 µM.
Assay [8] has as its target Ephrin type-A receptor 4 (Homo sapiens) (UniProt P54764). The following applies: at 0.1 µM.
For assay [9] the target is unchanged. Conditions: at 1 µM.
Assay [10] concerns the target T2, Ephrin type-B receptor 2 (Homo sapiens) (UniProt P29323).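 Note: reported as mean inhibition of EPHB2, from the GSK PKIS dataset.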
T2 sequence (whole entry): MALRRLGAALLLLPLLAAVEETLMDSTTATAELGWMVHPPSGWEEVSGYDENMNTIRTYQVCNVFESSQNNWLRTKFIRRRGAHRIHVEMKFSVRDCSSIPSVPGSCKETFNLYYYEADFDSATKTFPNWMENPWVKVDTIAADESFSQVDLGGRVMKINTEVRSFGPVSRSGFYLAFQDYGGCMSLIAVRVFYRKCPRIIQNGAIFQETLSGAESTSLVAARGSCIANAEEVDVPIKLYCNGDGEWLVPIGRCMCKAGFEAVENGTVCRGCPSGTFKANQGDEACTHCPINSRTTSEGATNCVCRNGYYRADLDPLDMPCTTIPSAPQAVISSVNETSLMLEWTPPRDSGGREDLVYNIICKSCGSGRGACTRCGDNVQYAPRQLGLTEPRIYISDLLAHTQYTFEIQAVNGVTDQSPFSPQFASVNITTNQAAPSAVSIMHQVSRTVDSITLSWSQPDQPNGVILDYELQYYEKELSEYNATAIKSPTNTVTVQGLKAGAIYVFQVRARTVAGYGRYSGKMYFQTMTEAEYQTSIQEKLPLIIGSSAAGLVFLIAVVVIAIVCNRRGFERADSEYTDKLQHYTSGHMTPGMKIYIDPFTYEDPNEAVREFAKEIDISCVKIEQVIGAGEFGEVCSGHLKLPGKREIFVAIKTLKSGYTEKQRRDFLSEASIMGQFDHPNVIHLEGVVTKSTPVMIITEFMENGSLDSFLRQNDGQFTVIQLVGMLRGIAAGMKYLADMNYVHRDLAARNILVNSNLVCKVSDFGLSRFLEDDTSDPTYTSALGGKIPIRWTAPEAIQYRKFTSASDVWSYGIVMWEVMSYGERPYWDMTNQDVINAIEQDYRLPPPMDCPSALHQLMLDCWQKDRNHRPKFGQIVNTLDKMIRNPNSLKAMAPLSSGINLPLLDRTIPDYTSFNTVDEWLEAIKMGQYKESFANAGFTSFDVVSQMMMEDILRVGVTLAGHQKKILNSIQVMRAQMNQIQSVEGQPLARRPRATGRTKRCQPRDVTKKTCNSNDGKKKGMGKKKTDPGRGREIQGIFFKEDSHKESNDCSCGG
The following applies: at 0.1 µM.

Sequence of Ephrin type-A receptor 2 (Homo sapiens) (P29317 whole entry): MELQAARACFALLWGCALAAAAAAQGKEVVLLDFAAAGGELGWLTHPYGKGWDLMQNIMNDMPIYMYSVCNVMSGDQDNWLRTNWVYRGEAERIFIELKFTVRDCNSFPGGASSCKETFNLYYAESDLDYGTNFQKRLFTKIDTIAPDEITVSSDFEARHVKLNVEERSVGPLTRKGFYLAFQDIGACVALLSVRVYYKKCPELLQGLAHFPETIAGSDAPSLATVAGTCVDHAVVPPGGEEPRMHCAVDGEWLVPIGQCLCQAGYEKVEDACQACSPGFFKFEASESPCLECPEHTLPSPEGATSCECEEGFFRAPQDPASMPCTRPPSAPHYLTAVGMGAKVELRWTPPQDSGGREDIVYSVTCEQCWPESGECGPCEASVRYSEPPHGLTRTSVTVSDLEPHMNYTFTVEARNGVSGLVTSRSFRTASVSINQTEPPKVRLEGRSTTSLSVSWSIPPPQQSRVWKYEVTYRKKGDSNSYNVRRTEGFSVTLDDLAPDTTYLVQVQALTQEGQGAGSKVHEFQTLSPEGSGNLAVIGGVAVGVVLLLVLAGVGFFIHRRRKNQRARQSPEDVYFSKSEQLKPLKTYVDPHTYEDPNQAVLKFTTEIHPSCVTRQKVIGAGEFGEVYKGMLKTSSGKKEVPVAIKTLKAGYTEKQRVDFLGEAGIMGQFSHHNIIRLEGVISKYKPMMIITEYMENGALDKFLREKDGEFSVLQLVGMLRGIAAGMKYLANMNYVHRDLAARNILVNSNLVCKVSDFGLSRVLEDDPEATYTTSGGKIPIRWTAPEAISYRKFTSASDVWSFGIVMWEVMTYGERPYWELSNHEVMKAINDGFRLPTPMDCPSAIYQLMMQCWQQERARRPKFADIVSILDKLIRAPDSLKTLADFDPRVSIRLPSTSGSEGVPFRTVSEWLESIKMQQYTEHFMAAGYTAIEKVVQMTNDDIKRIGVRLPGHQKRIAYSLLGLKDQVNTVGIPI
Sequence of Ephrin type-A receptor 4 (Homo sapiens) (P54764 whole entry): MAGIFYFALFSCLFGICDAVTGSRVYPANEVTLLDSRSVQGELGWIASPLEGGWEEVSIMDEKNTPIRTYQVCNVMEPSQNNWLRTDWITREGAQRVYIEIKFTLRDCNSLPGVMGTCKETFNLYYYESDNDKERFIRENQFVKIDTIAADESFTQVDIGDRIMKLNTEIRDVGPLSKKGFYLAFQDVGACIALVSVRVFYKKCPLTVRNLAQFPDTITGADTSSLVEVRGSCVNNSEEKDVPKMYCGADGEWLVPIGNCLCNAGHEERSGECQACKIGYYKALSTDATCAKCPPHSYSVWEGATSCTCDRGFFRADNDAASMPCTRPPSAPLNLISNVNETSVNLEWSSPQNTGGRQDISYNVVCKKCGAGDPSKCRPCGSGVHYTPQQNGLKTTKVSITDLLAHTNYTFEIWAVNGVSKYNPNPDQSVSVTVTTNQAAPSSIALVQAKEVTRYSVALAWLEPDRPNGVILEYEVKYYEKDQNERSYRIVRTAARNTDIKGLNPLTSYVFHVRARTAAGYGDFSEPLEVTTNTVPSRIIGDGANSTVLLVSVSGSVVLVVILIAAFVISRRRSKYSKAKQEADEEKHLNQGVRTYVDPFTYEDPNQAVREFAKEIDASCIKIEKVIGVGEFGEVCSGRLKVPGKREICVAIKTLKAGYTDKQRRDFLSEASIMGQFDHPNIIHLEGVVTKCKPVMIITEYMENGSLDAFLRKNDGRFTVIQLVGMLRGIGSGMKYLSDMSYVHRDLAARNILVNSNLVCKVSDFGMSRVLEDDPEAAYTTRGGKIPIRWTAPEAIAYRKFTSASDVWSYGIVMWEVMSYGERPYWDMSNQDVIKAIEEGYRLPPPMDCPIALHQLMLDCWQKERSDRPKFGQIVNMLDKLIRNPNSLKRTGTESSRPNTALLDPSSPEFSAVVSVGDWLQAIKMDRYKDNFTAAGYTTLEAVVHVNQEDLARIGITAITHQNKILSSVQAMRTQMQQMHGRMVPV
Sequence of Epidermal growth factor receptor (Homo sapiens), P00533 [T790M] (P00533 whole entry T790M): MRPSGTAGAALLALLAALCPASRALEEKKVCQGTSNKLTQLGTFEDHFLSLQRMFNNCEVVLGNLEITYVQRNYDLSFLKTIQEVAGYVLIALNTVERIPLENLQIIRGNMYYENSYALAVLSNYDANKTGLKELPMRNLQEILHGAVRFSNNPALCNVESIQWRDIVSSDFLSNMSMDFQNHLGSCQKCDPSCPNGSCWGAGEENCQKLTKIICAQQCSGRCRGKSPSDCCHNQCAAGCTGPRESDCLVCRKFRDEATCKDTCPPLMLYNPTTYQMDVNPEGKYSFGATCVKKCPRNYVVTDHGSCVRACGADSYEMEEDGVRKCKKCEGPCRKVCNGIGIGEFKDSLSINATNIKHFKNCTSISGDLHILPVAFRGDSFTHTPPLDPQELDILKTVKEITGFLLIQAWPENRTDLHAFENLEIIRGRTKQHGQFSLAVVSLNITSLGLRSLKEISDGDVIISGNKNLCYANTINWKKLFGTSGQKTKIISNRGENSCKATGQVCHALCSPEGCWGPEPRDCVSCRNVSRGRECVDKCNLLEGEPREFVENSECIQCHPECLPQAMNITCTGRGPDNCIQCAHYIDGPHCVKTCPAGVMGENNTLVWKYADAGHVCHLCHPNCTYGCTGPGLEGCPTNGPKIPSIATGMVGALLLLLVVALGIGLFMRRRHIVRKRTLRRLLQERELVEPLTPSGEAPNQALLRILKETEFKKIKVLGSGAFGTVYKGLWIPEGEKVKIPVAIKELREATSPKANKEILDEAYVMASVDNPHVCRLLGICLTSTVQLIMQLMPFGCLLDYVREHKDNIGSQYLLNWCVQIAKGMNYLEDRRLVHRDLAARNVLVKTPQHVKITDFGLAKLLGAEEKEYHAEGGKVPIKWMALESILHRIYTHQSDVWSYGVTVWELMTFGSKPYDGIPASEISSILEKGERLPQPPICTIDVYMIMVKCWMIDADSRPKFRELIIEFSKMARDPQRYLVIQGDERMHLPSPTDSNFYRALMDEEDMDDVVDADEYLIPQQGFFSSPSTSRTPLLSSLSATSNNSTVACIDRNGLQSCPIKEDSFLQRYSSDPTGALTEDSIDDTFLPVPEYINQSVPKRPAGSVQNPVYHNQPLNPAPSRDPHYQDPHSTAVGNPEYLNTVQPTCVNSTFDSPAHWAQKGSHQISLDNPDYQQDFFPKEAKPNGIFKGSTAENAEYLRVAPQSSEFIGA
Sequence of Epidermal growth factor receptor (Homo sapiens), P00533 [L858R,T790M] (P00533 whole entry T790M/L858R, looked up): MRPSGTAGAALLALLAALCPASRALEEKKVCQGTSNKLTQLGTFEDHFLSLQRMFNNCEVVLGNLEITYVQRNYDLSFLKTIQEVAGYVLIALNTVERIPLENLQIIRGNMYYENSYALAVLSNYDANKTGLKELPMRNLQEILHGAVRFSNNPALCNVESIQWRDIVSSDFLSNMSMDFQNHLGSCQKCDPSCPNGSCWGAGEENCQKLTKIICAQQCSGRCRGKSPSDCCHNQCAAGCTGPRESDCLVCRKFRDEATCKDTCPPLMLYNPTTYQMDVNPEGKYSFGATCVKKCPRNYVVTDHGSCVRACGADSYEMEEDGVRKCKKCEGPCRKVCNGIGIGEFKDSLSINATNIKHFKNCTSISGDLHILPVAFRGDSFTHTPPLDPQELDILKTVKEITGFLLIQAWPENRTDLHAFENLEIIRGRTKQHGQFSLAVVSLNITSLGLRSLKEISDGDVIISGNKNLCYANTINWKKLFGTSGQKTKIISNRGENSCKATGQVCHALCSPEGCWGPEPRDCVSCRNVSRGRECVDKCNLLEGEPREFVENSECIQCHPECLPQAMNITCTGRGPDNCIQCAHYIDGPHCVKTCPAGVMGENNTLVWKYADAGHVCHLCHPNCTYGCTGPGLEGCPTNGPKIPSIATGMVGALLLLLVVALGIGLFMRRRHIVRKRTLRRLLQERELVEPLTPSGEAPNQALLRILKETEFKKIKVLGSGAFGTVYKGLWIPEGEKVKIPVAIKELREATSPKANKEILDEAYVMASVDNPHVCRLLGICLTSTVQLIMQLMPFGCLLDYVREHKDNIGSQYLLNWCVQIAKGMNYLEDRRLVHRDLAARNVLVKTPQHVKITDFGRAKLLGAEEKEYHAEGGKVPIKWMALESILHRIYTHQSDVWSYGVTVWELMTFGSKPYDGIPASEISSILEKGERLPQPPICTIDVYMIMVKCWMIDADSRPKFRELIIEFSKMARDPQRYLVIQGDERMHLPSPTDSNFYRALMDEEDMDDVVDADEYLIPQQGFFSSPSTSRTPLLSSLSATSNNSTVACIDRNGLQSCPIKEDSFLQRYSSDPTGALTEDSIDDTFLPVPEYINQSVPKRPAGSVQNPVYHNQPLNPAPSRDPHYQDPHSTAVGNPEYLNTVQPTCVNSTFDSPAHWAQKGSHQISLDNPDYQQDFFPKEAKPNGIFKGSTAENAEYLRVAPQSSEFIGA

For the compound `O=C(O[C@H]1CN[C@H](C#Cc2cc3ncnc(Nc4ccc5c(ccn5Cc5cc(F)ccc5F)c4)c3s2)C1)N1CCOCC1`, the inhibition in assay [1] worked out at 50.3%; in [2], 4.66%; in [3], 9.08%; in [4], 0.75%; in assay [5], 0.06%; in assay [6], 4.84%. In addition, the inhibition came out at 4.4% in assay [7], 6.87% in [8], 3.19% in assay [9] and 5.25% in [10].

For the compound `CC1=C(C(=O)Nc2ccc3[nH]ncc3c2)C(c2ccc(F)cc2)N=C(c2ccc(C(F)(F)F)nc2)N1` (stereo not given), the inhibition in [1] was 0.81%; in assay [2], 4.44%; in assay [3] it was -0.48%; in assay [4], -1.16%; in assay [5], -0.31%; in [6] it was 3.49%. Besides, the inhibition in assay [7] turned out to be 3.54%; in [8], 5.75%; in assay [9], 6.21%; in [10], 8.47%.

Turning to `CCOc1ccc2c(-c3ccnc(Nc4cc(OC)cc(C(F)(F)F)c4)n3)cnn2n1`, the inhibition is 0.47% in [1]; 0.87% in [2]; -2.16% in assay [3]; -2.58% in assay [4]; -0.79% in assay [5]; -0.82% in assay [6]. Further, the inhibition in [7] is 1.98%; in assay [8], 2.94%; in assay [9] it was 6.63%; in [10], 3.54%.

For `O=C(O[C@H]1CN[C@H](C#Cc2cc3ncnc(Nc4ccc(OCc5cccc(F)c5)c(Cl)c4)c3s2)C1)N1CCOCC1`, the inhibition in assay [1] was determined as 18%; in [2], 4.1%; in assay [3] it was 9.08%; in assay [4], 1.93%; in [5], 1.46%; in [6], 5.97%. For the same compound, the inhibition in assay [7] is 4.01%; in [8], 10.4%; in [9], 12.3%; in [10], 7.71%.

As to `COc1cc2c(cc1Nc1nc(Nc3cccc(F)c3C(N)=O)c3cc[nH]c3n1)N(C(=O)CN1CCN(C(C)C)CC1)CC2`, the inhibition in [1] came out at 27%; in assay [2], 1.09%; in assay [3], 47.3%; in [4] it was 1.37%; in [5], 0.53%; in assay [6], 1.47%. In addition, the inhibition was determined as 0.43% in assay [7], 3.76% in assay [8], 4.41% in [9] and 2.75% in assay [10].

`N#Cc1cccc(Nc2ncc(-c3ccccc3)o2)c1`: the inhibition in assay [1] came to 3.24%; in assay [2] it was 0.29%; in assay [3] it was 3.37%; in assay [4], 1.14%; in assay [5], 0.54%; in assay [6], 2.39%. In addition, the inhibition in assay [7] was found to be 1.84%; in assay [8] it was 6.35%; in [9], 8.39%; in [10] it was 2.84%.

As to `CS(=O)(=O)Nc1ccc(-c2ccc3c(NC(=O)C4CC4)n[nH]c3c2)cc1`, the inhibition in assay [1] was 0.23%; in [2] it was 0.3%; in assay [3], 0.93%; in assay [4], 2.88%; in assay [5], 1.54%; in assay [6], 5.15%. Further, the inhibition in assay [7] is 4.1%; in assay [8], 5.41%; in [9], 1.08%; in [10] it was 9.15%.

Take `c1ccc(-c2n[nH]cc2-c2ccnc(-c3ccc(OCCn4ccnc4)cc3)c2)nc1`: the inhibition in [1] is 0.85%; in assay [2] it was -0.66%; in assay [3] it was 2.87%; in assay [4] it was -2.85%; in assay [5], -3.04%; in [6], -1.82%. Further, the inhibition in assay [7] was 0.58%; in [8], 0.18%; in [9], 0.69%; in assay [10] it was -0.16%.

As to `CS(=O)(=O)CCNCc1ccoc1-c1ccc2ncnc(Nc3ccc(OCc4ccccc4)cc3)c2c1`, the inhibition in assay [1] was 4.58%; in assay [2], -0.19%; in [3], -0.52%; in assay [4], -2.48%; in assay [5], -2.19%; in [6], 0.44%. Besides, the inhibition in [7] is 2.32%; in assay [8], 4.33%; in assay [9], 6.25%; in [10], 4.8%.

On to `CCN1CCC(C(=O)Nc2n[nH]c3nnc(-c4cccc(F)c4F)cc23)CC1`, for which the inhibition in assay [1] is 0.18%; in [2], 0.75%; in assay [3], -1.85%; in assay [4], -3.74%; in assay [5] it was -3.34%; in assay [6], -0.58%. The inhibition was -0.43% in assay [7], -1.7% in assay [8], -0.26% in assay [9] and 0.41% in assay [10].
